Bioassay records deposited in PubChem BioAssay by several laboratories.
697 NFkB inh: inhibitors of PMA/ionomycin-induced NF-kB reporter, 697 cells, primary screen, B-cell NF-kB inhibitor project, cell-based, luminescence, uHTS; AID 435022, 2010; inhibition, % at 4 µM; 697 B-cell NF-kB luciferase reporter, 16 h; 0.33% of 330,000 active; in the data active = inhibition above about 35%
Jurkat NFkB inh: inhibitors of induced NF-kB luciferase reporter, primary screen, TCR NF-kB activation inhibitor project, cell-based, luminescence, uHTS | Jurkat, PMA/ionomycin-induced NF-kB luciferase reporter | inhibition, % at 4 µM | 0.53% of 330,000 active; in the data active = inhibition above about 50%
Mdm2-MdmX inh: inhibitors of human Mdm2-MdmX association, primary screen, cell-based, luminescence, split luciferase, SaOS-2, uHTS. Protein Mdm4 (Homo sapiens) + E3 ubiquitin-protein ligase Mdm2 (Homo sapiens), …. SaOS-2 split-luciferase Mdm2/MdmX complementation. 3% of 330,000 active. inhibition, % at 8 µM;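 active = inhibition of at least 50% at 8 µM in the primary screen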
Shn3 inh set2: reduction of Shn3 3'UTR firefly luciferase signal, primary screen, Schnurri-3 inhibitor project, cell-based, Clone20 osteoblasts, set 2 | AID 588674, 2011 | 0.52% of 360,000 active | Clone20 osteoblast Shn3 3'UTR firefly luciferase, 24 h | inhibition, % at 12.5 µM;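 active = mean inhibition of at least 75% with every replicate also reaching 75%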;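 also: 0% = median of neutral control wells and 100% = pilot-screen positive control compound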
Gli-Sufu antag: Gli-Sufu pathway antagonists, primary screen, luciferase luminescence, Sufu-KO-LIGHT cells, uHTS | Sufu-KO-LIGHT fibroblasts, Gli luciferase reporter luminescence | inhibition, % at 5 µM | 0.74% of 340,000 active;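 active = inhibition above about 55%, limit read from the data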;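 also: 0% = DMSO-treated cells and 100% = wells with medium but no cells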
Mdm2 MdmX conf: Mdm2-MdmX complex disruptors, retested hits, confirmation, luminescence, single concentration; shares compounds with Mdm2-MdmX inh; Mdm2-MdmX binding, luminescent assay; inhibition, % at 8 µM; 55% of 10,000 active; AID 489028, 2010; in the data active = inhibition above about 40%
Full FLuc ctr: full-length luciferase signal inhibition, confirmation, counter-screen for Mdm2/MdmX interaction inhibitor project, cell-based, single concentration, SaOS-2; shares compounds with Mdm2-MdmX inh; SaOS-2 full-length luciferase counterscreen, luminescence; inhibition, % at 8 µM; 77% of 6,200 active;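 active = mean inhibition at 8 µM reaching about 37%, which flags the compound as non-specific, limit read from the data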;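 also: p53-null SaOS-2 cells with luciferase driven by a doxycycline-inducible promoter; compound on cells about two nights before reading with doxycycline added after day one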
* hit, by the source's call; nt = no result shown. Rows were chosen to be rich in hits. Some 3.8% of all compounds tested hit in one or more screens of this group.

SMILES	697 NFkB inh	Jurkat NFkB inh	Mdm2-MdmX inh	Shn3 inh set2	Gli-Sufu antag	Mdm2 MdmX conf	others
CN(C)CCCN(C(=O)CCS(=O)(=O)c1ccccc1)c1nc2cc3c(cc2s1)OCO3	16	28	66*	7	7	61*	Full FLuc ctr=56*
O=C(Nc1ccc(SC(F)F)cc1)c1cccc2nc3ccccc3nc12	18	23	78*	-3	15	17
Cc1ccc(-n2nc(C)c3c(C)c(CCC(=O)Nc4ccc(CN5CCCC5)cc4)c(C)nc32)cc1	-6	-14	89*	-1	9	50*	Full FLuc ctr=25
NNC(=O)c1sccc1OCc1ccc(Cl)cc1Cl	-16	6	46	33	24	nt
O=c1ccn([C@@H]2O[C@H](CNCC3=Cc4cc(O)ccc4OC3)[C@@H](O)[C@H]2O)c(=O)[nH]1	nt	nt	nt	-26	-4	nt
CC(=O)c1ccc(N2CCN(c3ccc4cc(S(=O)(=O)N5CCC(C)CC5)ccc4n3)CC2)cc1	-43	24	61*	61	17	-2
COc1ccccc1CN1[C@@H](CC(=O)O)c2cc(F)ccc2S1(=O)=O	8	10	8	11	-6	nt
Cc1nc(N)nc(N)c1CCCc1ccc(Cl)c(Cl)c1	-43	11	68*	19	21	57*	Full FLuc ctr=50*
Cc1cc(Br)ccc1NC(=O)CNC(=O)Cn1ncc(Cl)c(Cl)c1=O	-26	28	97*	58	-10	99*	Full FLuc ctr=48*
COc1ccc(NC(=O)c2cc3ccccc3cc2OC)cc1	-136	-92	-78	-61	-11	nt
CCCCNC(=O)C1CCN(Cc2ccc(OCc3ccccc3)c(OC)c2)CC1	6	-89	-18	-76	26	nt
COc1ccc(NS(=O)(=O)c2cc(NC(=O)/C=C/c3cccs3)ccc2N2CCOCC2)cc1	7	10	53*	14	17	30
CCOC(=O)c1ccc(NC(=S)N(CCN(C)C)Cc2cccs2)cc1	-174	-101	76*	-7	-15	46*	Full FLuc ctr=61*
CCn1c(=O)cc(OCC(=O)Nc2ccc3c(c2)OCCO3)c2ccccc21	31	-1	22	-14	5	nt
Cc1noc(C)c1CSCC(=O)N1CCN(c2ccc(F)cc2)CC1	-30	20	7	47	24	nt
C=CCc1cccc(/C=N/NC(=O)CNc2ccccc2)c1O	11	-1	56*	49	-1	55*	Full FLuc ctr=33
NC(=O)Nc1cccc2ccccc12	-23	-1	17	-20	0	nt
O=C(N/N=C/c1ccc(Cl)c([N+](=O)[O-])c1)c1cc(-c2ccccc2)nc2ccccc12	5	9	100*	3	4	8
CCCCN1C(=O)C(=O)c2cc(Cl)ccc21	-15	14	54*	-1	-31	20
CC(=O)c1cc(C(=O)Nc2ccc3ccccc3c2)c(C)o1	-2	1	-6	13	39	nt
Cc1ccc(S(=O)(=O)Nc2ccc(NC(=O)c3ccc(F)cc3)cc2)cc1	-1	11	13	6	-4	nt
N#CCCN(C(=O)COC(=O)c1ccc(Cl)nc1)c1ccc2c(c1)OCCO2	nt	nt	nt	-12	nt	nt
O=[N+]([O-])c1ccc(S(=O)(=O)CC(CN2CCOCC2)N2CCOCC2)cc1 (centres undefined)	6	11	28	6	2	nt
